“And” between values parts separate entries of the source, which are not always exact repeats. Equal entries are not always repeated. Out of some 220,000 compounds screened, about 16,000 (7.3%) were called active. Not shown: some 25% with an inconclusive outcome. The call rests on the fitted dose curve; in most records, active means well fitted inhibition curve with a large enough effect (not every such curve was filed as active); inconclusive means small, poorly fitted or top-dose-only effect, or another doubt; inactive means no such curve, though single readings can be large or run the other way. The entries come from a sample that favours actives as a whole. Where a structure was tested more than once in an assay, its records may differ in their call.
target: Aldehyde dehydrogenase 1A1 (Homo sapiens) (UniProt P00352); test: qHTS Assay for Inhibitors of Aldehyde Dehydrogenase 1 (ALDH1A1); settings: Purified ALDH1A1, NADH fluorescence, propionaldehyde substrate; series mostly up to 75.3 µM;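 on activity, negative = inhibition: plate controls were no enzyme wells and a reference inhibitor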
Potency means the concentration at half of the fitted maximal effect.

Aldehyde dehydrogenase 1A1 (Homo sapiens), sequence (P00352 whole entry, looked up): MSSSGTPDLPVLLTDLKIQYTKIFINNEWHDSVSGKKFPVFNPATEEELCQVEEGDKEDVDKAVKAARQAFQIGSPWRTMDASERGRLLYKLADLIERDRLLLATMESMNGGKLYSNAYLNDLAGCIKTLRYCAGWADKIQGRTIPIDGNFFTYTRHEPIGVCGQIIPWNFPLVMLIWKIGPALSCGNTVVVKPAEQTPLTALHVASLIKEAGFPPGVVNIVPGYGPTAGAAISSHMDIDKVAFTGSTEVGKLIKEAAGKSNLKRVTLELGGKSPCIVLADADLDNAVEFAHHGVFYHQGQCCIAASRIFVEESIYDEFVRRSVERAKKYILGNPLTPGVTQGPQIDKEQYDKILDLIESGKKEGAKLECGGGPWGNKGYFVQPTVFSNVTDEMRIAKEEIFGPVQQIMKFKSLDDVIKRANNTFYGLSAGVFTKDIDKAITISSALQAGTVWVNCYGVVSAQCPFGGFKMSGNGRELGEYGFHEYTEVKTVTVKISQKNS

Potency, active:
COc1ccccc1-n1nnnc1S(=O)(=O)Cc1ccc(Cl)cc1 2.51 µM
COc1ccc(OCc2n[nH]c(=S)n2N)cc1 4.47 µM
COc1ccc(C(C)=O)cc1COC(=O)Cn1cnc2ccccc2c1=O 20 µM
Cc1cccc2cc(CN(Cc3ccc4c(c3)OCO4)Cc3nnnn3C3CCCC3)c(=O)[nH]c12 11.2 µM
CCN1C(=O)/C(=C2\SC(N3CCCCC3)=NC2=O)c2ccccc21 10 µM
O=C(c1ccco1)N1CCN(C(=O)c2ccc(COc3ccc(F)cc3)o2)CC1 28.2 µM
C=CCNC(=S)NNc1ncnc2sc3c(c12)CC(C)(C)OC3 1.41 µM
CN(C)c1ccc(/C=N\S(=O)(=O)c2ccccc2)cc1 0.708 µM
N#C/C(=C(\O)C(F)(F)F)c1nnc2n1CCCCC2 4.47 µM
COc1ccc(OC)c(S(=O)(=O)NCCC(C)C)c1 14.1 µM
CCOc1ccc(Br)cc1S(=O)(=O)Nc1cccc(S(=O)(=O)N(CC)CC)c1 11.2 µM

Potency, inactive:
CC(=O)Nc1ccc(S(=O)(=O)Nc2ccc(-c3ccc4nnc(C)n4n3)cc2)cc1
CCO[C@@H]1OC(C(N)=O)=C[C@H](c2ccc(Br)cc2)[C@H]1CCCO
Cc1ccc(N(C(=O)c2ccc(S(=O)(=O)N(C)C)cc2)C2C=CS(=O)(=O)C2)cc1 (configuration not stated)
Cc1nc(CN2CCN(C(=O)CCc3nnc(Cc4c[nH]c5ccccc45)o3)CC2)cs1
COC(=O)c1ccc(COC(=O)c2cnccn2)cc1
Cn1c(=O)n(C)c2cc(NS(=O)(=O)c3ccc(F)cc3)ccc21
N/C(=N\OC(=O)CCc1ccccc1)c1cccnc1
CCCCn1c(=S)[nH]c2ccccc2c1=O
COc1ccc(Cl)cc1-n1c(C)cc(C(=O)OCC(=O)N2CC(=O)Nc3ccccc32)c1C
COc1ccc2[nH]cc(CCNc3ncnc4ccc(-c5ccccc5CN(C)C)cc34)c2c1
Cc1c(Cl)cccc1NC(=O)CSc1ccc(-c2cccnc2)nn1
CC(C)(C)OC(=O)NCCCC1=CC2=CC(=O)C(C)(OC(=O)c3ccco3)C(=O)C2=CO1 (configuration not stated)
CC1COc2ccccc2N1C(=O)c1cccnc1Cl (configuration not stated)
O=C(N1CCCCC1)N1CCN(C(=O)N2CCCCC2)CC1
O=C(CSc1nc(-c2ccccc2)cs1)Nc1cccc([N+](=O)[O-])c1
CCC1C/C(=C/c2cccs2)C(=O)/C(=C/c2cccs2)C1 (configuration not stated)
COc1ccc(SCc2noc(C(=O)NCC3CCCO3)c2C(=O)O)cc1 (configuration not stated)
CC(NC(=S)Nc1ccc(OC(F)F)cc1)c1ccc(F)cc1 (configuration not stated)
CC(NC(=S)NC1CCCCC1)C(c1ccccc1)N1CCOCC1 (configuration not stated)
Cc1cc(CO)nn1-c1ccc([N+](=O)[O-])cc1
CCN(CC)CCCNC(=O)c1ccc2c(=O)n(Cc3ccc4c(c3)OCO4)c(=S)[nH]c2c1
CSc1nc2ccccc2c(=O)n1Cc1ccc(F)cc1
O=C1NC2(CCCCCC2)C(=O)N1CCS(=O)(=O)Oc1ccccc1
FC(F)(F)c1cccc(-c2nc(COc3ccc(Cl)cc3Cl)no2)c1
COCC1CCCN(Cc2nc(-c3ccc4c(c3)OCO4)no2)C1 (configuration not stated)
COc1ccc(-c2nc(-c3ccccc3)oc2Nc2ccc3ccccc3c2)cc1
CCN(CC)CC(=O)Nc1sc2c(c1C(=O)c1ccccc1C)CCC2
COCc1c(C(=O)OCc2c(C)noc2C)oc2ccccc12
COC(=O)CN1C(=O)C(O)=C(C(C)=O)C1c1ccc([N+](=O)[O-])cc1 (configuration not stated)
S=c1[nH]ccn1-c1ccc(Cl)cc1
Cn1c(=O)c2cc(S(=O)(=O)NCCC(=O)Nc3ccc(F)cc3F)ccc2n(C)c1=O
CC(=O)c1c(C)[nH]c(C(=O)OCC(=O)Nc2cc(S(=O)(=O)N3CCCCC3)ccc2C)c1C
O=C(Nc1ccc(Cl)c(Cl)c1)N1CC=C(c2ccccc2)CC1
COc1ccc(C(=O)NNC(=S)NC(=O)c2ccccc2[N+](=O)[O-])cc1
CCc1nnc(NS(=O)(=O)c2ccc(NS(=O)(=O)c3ccccc3)cc2)s1
Cn1ccc(=NC=C(C#N)C#N)c2ccccc21
COc1ccc(-c2csc(Nc3ccccn3)n2)cc1
CC(CCc1ccccc1)NC(=O)c1ccc(Br)o1 (configuration not stated)
CCOC(=O)/C(=N\Nc1ccccc1Cl)N(C)C1CCS(=O)(=O)C1 (configuration not stated)

Potency, inactive and 22.4 µM (active):
COC(=O)[C@H](C)[C@H]1C[C@]1(C)[C@H](NC(=O)OCc1ccccc1)c1ccccc1

activity, negative = inhibition, inactive:
C[C@H]1Cc2c(-c3ccccc3)nc3c(c2CO1)CN(C(=O)C1CC1)CC3 8.3% [at 13.5 µM]
